The list is not random: actives were taken first. Their share in the collection is about 4.3%.
Giardia killer: Giardia lamblia killing; Giardia lamblia trophozoite viability; 340,000 tested, 0.15% active; AID 540267; activity change, % at 7.66 µM, hits read low; in the data active means activity change below about -80%; inconclusive means between about -30% and that limit;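 further: parasites exposed to compound for two days anaerobically before the ATP read; on the % scale 0 is the no-effect control and ±100 the full control effect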
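Killing of trophozoites was scored by loss of ATP luminescence after a 48 hrs anaerobic exposure to compounds at 37 deg C, using 100 cells per well.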
SW480 rerep: induces DNA re-replication in SW480 colon adenocarcinoma cells | SW480 DNA re-replication, Hoechst DNA content imaging, 48 h | Potency, µM (doses to about 46.1 µM), for the others: at the top dose re-replication activation, most hits filed as activators | 340,000 tested, 1.8% active | AID 624297; further: potency means the concentration at half of the fitted maximal effect; % of control where 0% means no effect; nearly all actives have a fitted effect of over 55% in size
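250 cells/well; 23 nL cpd via pin tool; 48 hr, 37 C, 5% CO2; Hoechst 40 min; imager read of total nuclear intensity, ex 405/em 500-530 nm.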
uPA surface inh: inhibitors of cell surface uPA generation; cell surface uPA generation assay, qHTS; Potency, µM (top dose mostly 38.3 µM), inactives show at the highest dose activity change, negative = inhibition, hits mostly inhibitors; 330,000 tested, 0.31% active; active means well fitted inhibition curve with a large enough effect; inconclusive means small, poorly fitted or top-dose-only effect; inactive means no such curve, though single readings can be large or run the other way; tested in mouse RAW 264.7 cells; further: potency means the concentration at half of the fitted maximal effect; on the % scale 0 is the no-effect control and ±100 the full control effect; nearly all actives have a fitted effect of over 55% in size
MCF10A rerep: inducers of DNA re-replication in MCF 10A breast cells. MCF 10A DNA re-replication, Hoechst nuclear intensity, 48 h. Potency, µM (highest dose often 46.1 µM), inactives show at the top dose activity, positive = re-replication, actives largely listed as activators. 350,000 tested, 2.9% active. AID 624296; further: potency means the concentration at half of the fitted maximal effect; % of control where 0% means no effect; nearly all actives have a fitted effect of over 50% in size
Starred values were filed as active, the others as inactive; ? = inconclusive; . = no result shown. Unless noted, the call rests on the fitted dose curve; in most records, active means well fitted activation curve with a large enough effect; inconclusive means small, poorly fitted or top-dose-only effect; inactive means no such curve, though single readings can be large or run the other way.

SMILES	Giardia killer	SW480 rerep	uPA surface inh	MCF10A rerep
CCN1C[C@@H]2[C@@H]3C(=O)N(Cc4ccccc4)C(=O)[C@@H]3[C@](C)(C1=O)N2C(=O)c1ccc(C(F)(F)F)cc1	23	-12%	4%	-6%
CC(C)n1nc(C(=O)OCC(=O)N2CC(=O)Nc3ccccc32)c2ccccc2c1=O	3	-2%	8%	-7%
CCCc1nnc(NC(=O)c2cc3ccccc3o2)s1	10	0.26µM*	-1%	8%
COc1ccc(/C=C(/NC(=O)c2ccccc2)c2nc3ccccc3[nH]2)cc1OC	-5	?	3%	21µM*
CC(=O)c1ccc(NC(=O)c2ccc([N+](=O)[O-])o2)cc1	-101*	20%	?	4.6µM*
CN1CCN(S(=O)(=O)c2ccc(N3CCN(S(=O)(=O)/C=C/c4ccccc4)CC3)nc2)CC1	14	?	-3%	7.3µM*
Nc1nc(-c2ccc3ccccc3c2)cs1	-9	0%	-12%	5%
COc1cc(OC)cc(C(=O)N2CC(=O)Nc3ccccc32)c1	-17	3.3µM*	-7%	1.5µM*
CCN(CC)c1ccc(/C=N/NC(=O)c2cnccn2)cc1	-4	?	-14%	2.3µM*
O=C(c1ccccc1Cl)N1CCc2ccccc2C1	0	-7%	.	5%
Cc1ccsc1/C=N/Nc1nc(=O)[nH]nc1C	-5	6.5µM*	-11%	-3%
CCOc1ccc(N2C(=O)CC(Sc3nc(C)cc(C)n3)C2=O)cc1 (configuration not stated)	6	-6%	9%	-1%
CC(C)=CCOc1ccc2ccc(=O)oc2c1	2	-2%	-12%	-8%
CCOc1ccc(C(=O)OCC(=O)N2CCOCC2)cc1OCC	?	-29%	-1%	-4%
COc1cccc(N2CC(C(=O)Nc3nnc(SCC(=O)Nc4ccc(NC(C)=O)cc4)s3)CC2=O)c1 (configuration not stated)	-6	-2%	0%	6%
C=CCOc1ccc(/C=C/C(=O)OCC(=O)Nc2c(C)n(C)n(-c3ccccc3)c2=O)cc1	15	-35%	1%	23%
CS(=O)(=O)N1CCN(c2ccc([N+](=O)[O-])c3cccnc23)CC1	-82*	0%	1%	0%
COc1ccccc1NC(=O)Cc1csc(NC(=S)Nc2ccc(C)cc2)n1	-9	21µM*	.	?
Cc1ccc(NC(=S)NC(=O)c2ccc(F)cc2)cc1S(=O)(=O)Nc1cccc(Cl)c1	1	3.7µM*	-16%	2.6µM*
Cc1ccccc1Cn1c(=O)n(CCCC(=O)NCc2ccco2)c(=O)c2ccccc21	2	3%	-6%	2%
CCOc1cccc(CN2CCCC(CCC(=O)NCc3ccccc3F)C2)c1O (configuration not stated)	-4	16µM*	4%	-25%
Nc1nc(N)c2cc(Sc3ccc4ccccc4c3)ccc2n1	13	?	2µM*	16µM*
CN(CCc1ccccc1)C(=O)c1ccc(NC(=O)Cc2ccc(NC(=O)C3CCCN(C(=O)C4CC4)C3)cc2)cc1 (configuration not stated)	-7	18µM*	3%	-16%
CCn1c(=NC(=O)C2COc3ccccc3O2)sc2c(C)ccc(OC)c21 (configuration not stated)	4	31%	9%	16µM*
Cc1cc(C)cc(OCC(=O)Nc2cnn(CCCC(=O)O)c2)c1	-1	-11%	-2%	-5%
SMILES	Giardia killer	SW480 rerep	uPA surface inh	MCF10A rerep
CCN(CC(=O)Nc1ccccc1OC)C(=O)c1ccc2[nH]c3c(c2c1)CC(C)CC3 (configuration not stated)	13	-9%	-7%	18µM*
S=C1NCC(c2ccccc2)S1 (configuration not stated)	-2	2%	-6%	6%
CCCc1ccc(-c2cc(NC(=O)CSc3n[nH]c(N)n3)n(-c3ccccc3)n2)cc1	-7	?	.	21µM*
COc1ccc(Cc2nnc(NC(C)=O)s2)cc1	-20	-17%	0%	14%
CCOc1ccccc1C1C2=C(COC2=O)Nc2cc3c(cc21)OCO3 (configuration not stated)	-15	0.92µM*	-9%	?
CC12CCC=CC1C(c1ccc(/C=C/c3ccccc3)cc1F)N(Cc1ccccc1)C2=O (configuration not stated)	8	.	.	.
O=C(N/N=C/c1ccc(O)c2ncccc12)c1cccc(Br)c1	3	?	-13%	18µM*
Cc1nc2sc(C(c3ccco3)N3CCN(c4ccccc4F)CC3)c(O)n2n1 (configuration not stated)	4	17%	-16%	18µM*
CC(C)C(=O)N1CCN(c2ccc(NC(=O)c3ccc([N+](=O)[O-])o3)cc2)CC1	?	2%	-13%	2.6µM*
Cc1cccc(OCCCn2c(CCNC(=O)C3CCCCC3)nc3ccccc32)c1	19	.	.	.
O=C(CC1(O)C(=O)Nc2ccccc21)c1ccc2c(c1)OCO2 (configuration not stated)	12	0%	7%	7%
CCCC[C@@H]1CNCCN1CCc1cc(C(F)(F)F)cc(C(F)(F)F)c1	-6	-1%	-16%	-6%
Cc1noc(NS(=O)(=O)c2ccc(NC(=O)C(F)(F)C(F)(F)C(F)(F)F)cc2)c1C	4	-5%	-2%	0%
O=C(CSc1cccc[n+]1[O-])NC1CCCCC1	-3	-6%	5%	3%
Cc1ccc(CNC(=O)Cc2ccc(-c3ccccc3)cc2)cc1	9	1.2µM*	.	?
COc1ccc(C2CC(c3ccccc3)=NN2S(=O)(=O)c2ccccc2)cc1 (configuration not stated)	4	?	-16%	20%
O=S(=O)(Nc1c(Br)cc(Br)c2cccnc12)C1CC1	25	.	.	.
CCOC(=O)C1=C(C)NC(SC)=C(C#N)C1CC(C)C (configuration not stated)	6	7.3µM*	-2%	?
CC(=O)Nc1cccc(NC=C(C#N)C#N)c1	6	-50%	-5%	-2%
COc1ccc(C)cc1N1C(=N)/C(=C2/Nc3ccccc3S2)C(c2ccccc2)C1=O (configuration not stated)	-29	?	-9%	23µM*
CC(=O)Nc1ccc(NC2=CC(=O)c3ccccc3C2=O)cc1	-8	4%	-7%	-1%
Cc1ccc(NC(=O)CN2C(=O)NC(C)(CC(C)C)C2=O)c(Br)c1 (configuration not stated)	3	0%	5%	1%
COc1cc2c(cc1NC(=O)CN(C)Cc1cccc(OC)c1OC)oc1ccccc12	11	?	0%	7.3µM*
O=C(COC(=O)c1cc([N+](=O)[O-])ccc1Cl)NC1CCCC1	2	-3%	0%	-3%
CCOC(=O)c1sc(NC(=O)CCc2ccccc2)nc1C	25	5.8µM*	4.5µM*	20%
CCN1CCN(Cc2ccc(NC(=O)Nc3ccccc3Cl)cc2)CC1	-29	1%	10µM*	21%
O=[N+]([O-])c1ccc(-c2cn3nc(-c4ccccc4)c(-c4ccccc4)nc3n2)cc1	1	?	3%	3.7µM*
CCN(CC)C(=O)CSc1nnc2nnc3cc(Cl)ccc3n12	-81*	18%	-1%	8%
C=CCOc1ccc(C[C@H](N)C(=O)NC[C@H]2O[C@@H](n3cnc4c(N)ncnc43)[C@H](O)[C@@H]2O)cc1	26	13%	5%	-1%
C=CC[C@H](CC(=O)N(CCO)Cc1ccccc1)C(=O)N[C@@H](COC(=O)[C@H](CC=C)CC(=O)OC(C)(C)C)Cc1c[nH]c2ccccc12	5	25%	-26%	23µM*

Screens: PubChem, National Center for Advancing Translational Sciences (NCATS)
